# Assay results reported in ChEMBL document CHEMBL3988442, “University of Dundee, Small-Polar-MMV Screening Library” (2021).
# In all, about 66,000 compounds went through this assay and about 960 (1.5%) showed an effect of 50% or more. This excerpt belongs to a sample that is enriched for strong results.
# Test system: Trypanosoma brucei
# Assay: Trypanosoma brucei 72 hour study
# Assay type: functional, organism-based
# Design: scale not given: in the data most compounds retested in dose-response had high values
structure (smiles),measurement,setting,value
N#CC1(C(=O)N2C[C@H]3CC[C@@H]2CN(Cc2cscn2)C3)CCOCC1,Percent Effect,"30 µM, 30.03 µM",-52.3%
Cc1nn(C)c(C)c1C1CCCN1CC(=O)Nc1nccs1 (configuration not stated),Percent Effect,"30.3 µM, […]",-4.403%
CNC(=O)[C@@H]1C[C@H]2CN(Cc3csc(C)n3)C[C@H]2N1C(C)C.O=C(O)C(F)(F)F.O=C(O)C(F)(F)F,Percent Effect,"30.3 µM, […]",4.031%
Cc1nc(C(=O)N2CCN(c3ccc(Cl)c(Cl)c3)CC2)cs1,Percent Effect,"30.3 µM, […]",12.74%
Cc1nccc([C@@H]2C[C@@H]3CCN(S(C)(=O)=O)C[C@H]3O2)n1,Percent Effect,"30 µM, 30.03 µM",53.53%
Cc1nccc([C@H]2C[C@@H]3CCN(S(C)(=O)=O)C[C@H]3O2)n1,Percent Effect,"30.3 µM, […]",-74.86%
Cc1nccc([C@H]2C[C@@H]3CCN(S(=O)(=O)C4CC4)C[C@H]3O2)n1,Percent Effect,"30.3 µM, […]",-36.22%
CCNC(=O)Nc1ccc(N2CCC(OC)CC2)c(C(F)(F)F)c1,Percent Effect,"30 µM, 30.03 µM",-0.4307%
COc1ccc(CN2CCc3[nH]nc(C(=O)N(C)C)c3C2)cc1.O=C(O)C(F)(F)F,Percent Effect,"30.3 µM, […]",4.36%
COc1ccc(F)c(CN(CCCn2ccnc2)Cc2ccc(C)s2)c1.O=C(O)CC(O)(CC(=O)O)C(=O)O,Percent Effect,"30.3 µM, […]",-24.6%
CN(CC(=O)NC(Cc1ccsc1)c1cccnc1)Cc1cccnc1.Cl (configuration not stated),Percent Effect,"30.3 µM, […]",-0.9311%
CC(C)c1nnc(CN(C)C(c2ccc(F)cc2)c2cccnc2)o1 (configuration not stated),Percent Effect,"30 µM, 30.03 µM",-53.44%
CC(C)c1noc(CN(C)C(c2ccc(F)cc2)c2cccnc2)n1 (configuration not stated),Percent Effect,"30 µM, 30.03 µM",70.75%
CN(Cc1nnc(C2CC2)o1)C(c1ccc(F)cc1)c1cccnc1 (configuration not stated),Percent Effect,"30 µM, 30.03 µM",-93.52%
Cc1noc(NCc2cc(F)ccc2F)n1,Percent Effect,"30.3 µM, […]",50.55%
Cc1nnc(NCc2ccc(F)cc2)o1,Percent Effect,"30 µM, 30.03 µM",-52.4%
Cc1noc(NCc2cn(C)nc2-c2cccnc2)n1,Percent Effect,"30 µM, 30.03 µM",-14.18%
Cc1noc(NCc2ccc(F)cc2)n1,Percent Effect,"30.3 µM, […]",55.37%
CC(C)(C)c1nnc(NCc2ccc(F)cc2)o1,Percent Effect,"30 µM, 30.03 µM",-100%
COCc1cc(NCc2cc(F)ccc2F)n2nccc2n1,Percent Effect,"30 µM, 30.03 µM",-36.1%
Cc1noc(NCc2cn(C)nc2-c2ccncc2)n1,Percent Effect,"30 µM, 30.03 µM",-13.42%
Cc1noc(CS(=O)(=O)c2cc(F)ccc2F)n1,Percent Effect,"30.3 µM, […]",-4.369%
Cc1noc(NCc2ccc(F)cc2F)n1,Percent Effect,"30.3 µM, […]",72.2%
Cc1occc1C(=O)N1CCc2c(CNS(C)(=O)=O)cncc2C1.Cl,Percent Effect,"30.3 µM, […]",-7.203%
CN(C)C[C@]12COC[C@H]1CN(C(=O)Cc1ccc3c(c1)OCO3)C2.O=C(O)C(F)(F)F,Percent Effect,"30 µM, 30.03 µM",24.04%
Cn1ncc2c(NC3CCSC3)nc(-c3ccncc3)nc21 (configuration not stated),Percent Effect,"30.3 µM, […]",38.84%
CC(=O)N1CCN(Cc2cccs2)CC2(CC(=O)N(C)C2)C1.O=C(O)C(F)(F)F (configuration not stated),Percent Effect,"30.3 µM, […]",-45.81%
CN1CC(=O)N(c2ccsc2)CC12CCN(C(=O)c1cccn1C)C2.O=C(O)C(F)(F)F (configuration not stated),Percent Effect,"30 µM, 30.03 µM",-33.31%
Cc1noc([C@@H]2CCO[C@@H]3CCN(Cc4ccc(C)s4)C[C@@H]32)n1.O=C(O)C(F)(F)F,Percent Effect,"30 µM, 30.03 µM",1.711%
O=C(O)C(F)(F)F.O=C(O)c1c(-c2cncnc2)ncc2c1CCN(CC1CCOC1)C2 (configuration not stated),Percent Effect,"30.3 µM, […]",-18.52%
CCn1ncc2c1C(COCC1CC1)CN(c1ccncn1)C2.O=C(O)C(F)(F)F.O=C(O)C(F)(F)F (configuration not stated),Percent Effect,"30 µM, 30.03 µM",-5.077%
O=C1CCCN1C(CNS(=O)(=O)C1CC1)Cc1cccc(F)c1 (configuration not stated),Percent Effect,"30 µM, 30.03 µM",7.214%
Cc1sc2c(C3CCCN(S(C)(=O)=O)C3)nc(C)n2c1C (configuration not stated),Percent Effect,"30.3 µM, […]",73.25%
COCCN1CCCC(c2nc(C)n3c(C)c(C)sc23)C1 (configuration not stated),Percent Effect,"30.3 µM, […]",-27.06%
Cc1sc2c(C3CCCN(C(C)C)C3)nc(C)n2c1C (configuration not stated),Percent Effect,"30.3 µM, […]",-21.43%
O=C(O)C(F)(F)F.c1cncc(CN2Cc3nccn3CC(Cn3cncn3)C2)c1 (configuration not stated),Percent Effect,"30 µM, 30.03 µM",-73.02%
Cc1cccc(C2(CNC(C)c3nnc(C)o3)CCCC2)c1 (configuration not stated),Percent Effect,"30.3 µM, […]",99.4%
COc1ccc(C2(CNC(C)c3nnc(C)o3)CCCCC2)cc1 (configuration not stated),Percent Effect,"30.3 µM, […]",100.1%
Cc1nnc(C(C)NCC2(c3ccc(F)cc3)CCCCC2)o1 (configuration not stated),Percent Effect,"30.3 µM, […]",9.19%
COc1cccc(C2(CNC(C)c3nnc(C)o3)CCCC2)c1 (configuration not stated),Percent Effect,"30.3 µM, […]",-15.21%
Cc1nnc(C(C)NCC2(c3ccc(Cl)cc3)CCOCC2)o1 (configuration not stated),Percent Effect,"30.3 µM, […]",-12.99%
Cc1nnc(C(C)NCC2(c3ccc(Cl)cc3)CCCC2)o1 (configuration not stated),Percent Effect,"30.3 µM, […]",-10.5%
Cc1nccc(CNC(=O)NC(c2ncc(C)s2)C2CC2)n1 (configuration not stated),Percent Effect,"30 µM, 30.03 µM",-69.67%
CN(C)CCOCc1nnc2n1CCN(Cc1ccco1)CC2.O=C(O)C(F)(F)F.O=C(O)C(F)(F)F,Percent Effect,"30.3 µM, […]",-5.145%
CCC1=N[C@@]2(CC[C@@H]3CN(Cc4ccc(C)cc4)C[C@@H]32)C(=O)N1C.O=C(O)C(F)(F)F,Percent Effect,"30.3 µM, […]",-61.95%
O=C(O)C(F)(F)F.O=C1CC2(CCCCN2C(=O)c2ccncc2)CN1CC1CC1 (configuration not stated),Percent Effect,"30.3 µM, […]",-11.8%
O=C(CCn1cncn1)N1CCCC1c1noc(C2CC2)n1 (configuration not stated),Percent Effect,10 µM,-39.57%
COCCN1CCC2(CC1)CC(NC(=O)C1CC1)c1ccccc1O2.O=C(O)C(F)(F)F (configuration not stated),Percent Effect,"30.3 µM, […]",-14.66%
Fc1ccc2[nH]c3c(c2c1)CCN1C(c2ccncc2)N2CCC31CC2 (configuration not stated),Percent Effect,"30.3 µM, […]",100.7%
Fc1ccc2[nH]c(C3CCCN3CCc3ccccn3)nc2c1 (configuration not stated),Percent Effect,"30 µM, 30.03 µM",22.71%
Fc1ccc2[nH]c3c(c2c1)CCN1C(c2ccccn2)N2CCC31CC2 (configuration not stated),Percent Effect,"30.3 µM, […]",100.3%
CC(=O)NC1CCCc2c1[nH]c1ccc(F)cc21 (configuration not stated),Percent Effect,"30 µM, 30.03 µM",-27.6%
O=C(N1CCC(OCc2ccccn2)CC1)C1(c2ccc(F)cc2)CC1,Percent Effect,"30 µM, 30.03 µM",-36.15%
Cc1nc(Nc2ncccn2)cc(C2CCN(CC(C)C)C2)n1 (configuration not stated),Percent Effect,"30.3 µM, […]",4.591%
CN(CCCOc1ccccc1Cl)C(=O)CN1C[C@@H]2CC[C@H](CC1=O)N2,Percent Effect,"30.3 µM, […]",-75.76%
COc1ccccc1-c1ncc(CN2C[C@H](O)[C@@H](N3CCCC3)C2)s1,Percent Effect,"30.3 µM, […]",20.14%
COc1ccccc1-c1ncc(CN2CCCC[C@H](N(C)C)C2)s1,Percent Effect,"30.3 µM, […]",40.64%
COc1ccccc1-c1ncc(CN2C[C@@H](N(C)C)[C@H](C(C)C)C2)s1,Percent Effect,"30.3 µM, […]",89.3%
COc1ccc(C2CCCN2C(=O)NCCCn2ccnc2)cc1 (configuration not stated),Percent Effect,"30.3 µM, […]",-18.05%
CC(Nc1ncnc2c1CCNC2)c1ccc2c(c1)CCCC2 (configuration not stated),Percent Effect,"30.3 µM, […]",100.2%
Cc1cc(C)n(CC(C)Nc2ncnc3c2CCNC3)n1 (configuration not stated),Percent Effect,"30 µM, 30.03 µM",-30.59%
Cc1ccccc1C(CNc1ncnc2c1CCNC2)N(C)C (configuration not stated),Percent Effect,"30 µM, 30.03 µM",-30.9%
Cc1ccccc1C(Nc1ncnc2c1CCNC2)c1ccccc1 (configuration not stated),Percent Effect,"30 µM, 30.03 µM",-12.11%
CC(Nc1ncnc2c1CCNC2)c1ccc(C(C)(C)C)cc1 (configuration not stated),Percent Effect,"30.3 µM, […]",90.36%
CCOc1ccc(C(C)Nc2ncnc3c2CCNC3)cc1OCC (configuration not stated),Percent Effect,"30.3 µM, […]",2.402%
CCCc1ccc(C(C)Nc2ncnc3c2CCNC3)cc1 (configuration not stated),Percent Effect,"30.3 µM, […]",56.69%
CC(Nc1ncnc2c1CCNCC2)c1nc2c(s1)CCCC2 (configuration not stated),Percent Effect,"30 µM, 30.03 µM",6.589%
CC(C)Nc1ncnc2c1CCNCC2,Percent Effect,"30.3 µM, […]",-40.35%
CCNC(c1ccc(F)cc1)c1cccnc1 (configuration not stated),Percent Effect,"30 µM, 30.03 µM",-17.98%
O=C(O)C(F)(F)F.O=C(c1cccs1)N1CC[C@@H](N2CCOCC2)[C@@H]1Cc1ccccc1,Percent Effect,"30 µM, 30.03 µM",16.01%
O=C(O)C(F)(F)F.O=C(O)[C@]12CCCN(CC3CCOC3)C[C@H]1CN(c1ncccn1)C2 (some centres not stated),Percent Effect,"30.3 µM, […]",-92.21%
Cc1cccc(C(=O)N2CCCN(CCCSCC#N)CC2)c1,Percent Effect,"30 µM, 30.03 µM",-25.24%
O=C(O)C(F)(F)F.O=C(c1ccccc1)N1CCC[C@]2(C[C@@H](Oc3ncccc3F)CO2)C1,Percent Effect,"30 µM, 30.03 µM",-46.98%
CC(C)CC(=O)NCCn1nc(C2CCNC2)c2cccnc21.Cl (configuration not stated),Percent Effect,"30.3 µM, […]",2.604%
CC(=O)N1N=C(c2ccco2)OC1C(=O)N(C)CCc1ccccc1 (configuration not stated),Percent Effect,"30.3 µM, […]",-0.7394%
same,Percent Effect,"10 mM, 10 mM as filed; unlikely as a test dose",-39.66%
CC(=O)N1N=C(c2ccco2)OC1C(=O)N(CC(C)C)CC(C)C (configuration not stated),Percent Effect,"30.3 µM, […]",65.41%
same,Percent Effect,"10 mM, 10 mM as filed; unlikely as a test dose",-14.31%
CC(=O)N1N=C(c2ccco2)OC1C(=O)NCC(C)C (configuration not stated),Percent Effect,"30.3 µM, […]",15.99%
same,Percent Effect,"10 mM, 10 mM as filed; unlikely as a test dose",-43.02%
CCCc1nc(N2CCCN(c3ncccn3)CC2)c2cnn(C)c2n1,Percent Effect,"30 µM, 30.03 µM",-12.92%
CCCc1nc(N2CCCN(c3ccncc3)CC2)c2cnn(C)c2n1,Percent Effect,"30 µM, 30.03 µM",59.27%
CCCc1nc(N2CCN(Cc3ccccn3)CC2)c2cnn(C)c2n1,Percent Effect,"30 µM, 30.03 µM",36.81%
CC(=O)N1CCC(n2nccc2-c2cnc(N)nc2)CC1,Percent Effect,"30.3 µM, […]",-9.866%
Cn1ncc2c(N[C@H]3CCCC[C@@H]3O)nc(C(C)(C)C)nc21,Percent Effect,"30.3 µM, […]",-1.471%
Cn1ncc2c(NC3CCCN(C(=O)C4CC4)C3)nc(C(C)(C)C)nc21 (configuration not stated),Percent Effect,"30 µM, 30.03 µM",43.28%
Cn1ncc2c(N[C@H]3CC[C@@H](N)CC3)nc(C(C)(C)C)nc21,Percent Effect,"30.3 µM, […]",99.86%
Cc1cccc(C(=O)N2C[C@@H]3CCN(c4cccnc4)C[C@@H]3C2)c1.O=C(O)C(F)(F)F,Percent Effect,"30 µM, 30.03 µM",1.381%
COCCN1C(=O)CC[C@@H]2[C@H]1CCN2Cc1cccc(C#N)c1.O=C(O)C(F)(F)F,Percent Effect,"30.3 µM, […]",-247.8%
CCCN(Cc1ccccc1O)S(=O)(=O)C(C)CC (configuration not stated),Percent Effect,"30 µM, 30.03 µM",101.6%
CCCN(Cc1ccccc1O)S(=O)(=O)N(C)CC,Percent Effect,"30 µM, 30.03 µM",-50.11%
CCC(C)S(=O)(=O)N(Cc1ccco1)Cc1ccccc1O (configuration not stated),Percent Effect,"30 µM, 30.03 µM",-17.24%
Cl.Nc1ccc(-c2cnc(C3CCCN3)cn2)cn1 (configuration not stated),Percent Effect,"30.3 µM, […]",19.85%
Cc1ccc(N2CCc3sc(C(=O)N4CCOCC4)cc32)nn1,Percent Effect,"30.3 µM, […]",-27.02%
Cc1ccc(N2CCc3sc(C(=O)NCCN4CCCC4)cc32)nn1,Percent Effect,"30.3 µM, […]",54.03%
O=C(NCCN1CCCC1)c1cc2c(s1)CCN2c1ncccn1,Percent Effect,"30.3 µM, […]",35.85%
Cc1cc(C(=O)N2CC[C@H]3[C@H](C[C@@H](CN4CCCC4)N3C)C2)c(C)o1.O=C(O)C(F)(F)F.O=C(O)C(F)(F)F,Percent Effect,"30.3 µM, […]",-13.25%
